Bioassay records from PubChem.
Rows were chosen to be rich in hits. Some 1.8% of all compounds tested hit in one or more screens of this group.
Rtt109 Vps75: inhibitors of C. albicans Rtt109/Vps75 HAT, primary screen, biochemical, ThioGlo CoA-SH fluorescence, plate reader | Histone acetyltransferase RTT109 (Candida albicans (strain SC5314 / ATCC MYA-2876)), … | purified Rtt109/Vps75, 4 h | inhibition, % at 34.9 µM | hit rate 0.16% among 330,000 | AID 540336, 2011;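 active = inhibition of at least 50% in every replicate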
TLR4 MyD88 comp: inhibitors of TLR4-MyD88 association in cells, primary screen, cell-based, HeLa CL3-4, BLA complementation, FRET ratio. Toll-like receptor 4 (Homo sapiens) + Myeloid differentiation primary response protein …. HeLa CL3-4 TLR4/MyD88 BLA complementation. inhibition, % at 8.4 µM. hit rate 0.18% among 200,000. AID 861, 2007; in the data active = inhibition above about 25%
NOD2-RIPK2 inh: NOD2-RIPK2 binding disruptors in cells, primary screen, fluorescence, CHO cells, BLA complementation; CCF4 ratio; hit rate 0.38% among 360,000; AID 624267, 2012; inhibition, % at 4.98 µM; in the data active = inhibition above about 21%
TLR9-MyD88 block: inhibitors of TLR9-MyD88 association in cells, primary screen, cell-based, CHO, BLA complementation, fluorescence; Toll-like receptor 9 (Homo sapiens) + Myeloid differentiation primary response protein …; CCF4 FRET ratio; inhibition, % at 4.98 µM; hit rate 0.21% among 340,000; AID 504734, 2011;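 active = inhibition above the mean over all tested compounds plus 3 SD, cut at about 21% in these data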
LANA-H2A inh: blockers of LANA interaction with H2A/H2B – biochemical, FP readout, HTS, primary screen | hit rate 0.6% among 320,000 | inhibition, % (test concentration not listed) | AID 2629, 2010 | cell-free LANA-H2A/H2B peptide, fluorescence polarization | Protein LANA1 (Human herpesvirus 8 type P (isolate GK18)), Q9QR71; in the data active = inhibition mostly above about 10%, no sharp cut-off; inactive = mostly below about 6.7%
m5-HT2A agonist: mouse Htr2a agonists via beta-arrestin recruitment, primary screen, cell-based, luminescence. 5-hydroxytryptamine receptor 2A (Mus musculus), P35363. CHO-K1 mHTR2A beta-arrestin complementation; percent of 30 µM serotonin response. activation, % at 7.6 µM. hit rate 0.66% among 360,000. AID 624169, 2012;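 active = activation above a run cutoff, the mean activation of all tested compounds plus 3 SD, cut at about 14% in these data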
Target sequence (P35363 whole entry, looked up): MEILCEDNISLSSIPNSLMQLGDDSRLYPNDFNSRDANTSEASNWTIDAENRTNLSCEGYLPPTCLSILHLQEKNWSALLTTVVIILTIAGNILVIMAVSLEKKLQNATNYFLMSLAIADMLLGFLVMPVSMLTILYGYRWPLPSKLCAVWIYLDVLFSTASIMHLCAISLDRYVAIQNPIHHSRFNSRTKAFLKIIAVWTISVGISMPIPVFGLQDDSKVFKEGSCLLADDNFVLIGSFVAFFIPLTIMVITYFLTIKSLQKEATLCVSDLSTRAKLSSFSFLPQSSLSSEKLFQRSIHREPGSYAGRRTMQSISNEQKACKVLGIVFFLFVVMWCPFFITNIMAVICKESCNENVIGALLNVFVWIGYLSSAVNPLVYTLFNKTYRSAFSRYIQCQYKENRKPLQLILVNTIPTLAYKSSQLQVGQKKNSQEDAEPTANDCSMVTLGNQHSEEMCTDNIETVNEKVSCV
Hits are given with their value; n = inactive; x = no result given; + = active, no number.

SMILES | Rtt109 Vps75 | TLR4 MyD88 comp | NOD2-RIPK2 inh | TLR9-MyD88 block | LANA-H2A inh | m5-HT2A agonist
CCOc1cc(OCC)cc(C(=O)N2CCC[C@H]2C(=O)N2CCC[C@H]2C(=O)N[C@@H](C)c2ccccc2)c1 | x | x | n | x | x | n
Cc1c(N=Cc2ccc(-c3ccc(Cl)cc3)o2)c(=O)n(-c2ccccc2)n1C | n | n | n | n | n | n
O=S(=O)(N/N=C1\CCCc2ccccc21)c1ccccc1 | n | x | n | n | 14 | n
Fc1ccc(-c2nc3c4ccccc4ccn3c2Cc2cccc(Cl)c2)cc1 | x | x | n | x | x | n
CC(Sc1nnc(Cc2cccs2)n1C1CCCCC1)C(N)=O (stereo unspecified) | n | n | n | n | n | n
Cc1cc(C)c(S(=O)(=O)c2ccc(Cl)cc2)c(Cl)n1 | n | n | n | n | n | n
O=C1CCCC2=C1C1(CCCC1)N=C(Nc1nc3cc(-c4ccccc4)ccc3o1)N2 | x | x | n | x | x | n
COc1ccc(S(=O)(=O)N2CCC(C(=O)NC3CCCC3)CC2)cc1OC | n | x | n | n | 16.0 | n
CC(=O)c1ccc(NS(=O)(=O)c2c(C)cc(C)cc2C)cc1 | n | n | n | n | 19 | n
CCc1ccc(NC(=O)C(C)Nc2ccc(S(=O)(=O)NC(C)=O)cc2)cc1 (stereo unspecified) | n | n | n | n | 15 | n
CCOC(=O)[C@]12CCC=C1N(Cc1ccco1)C(=O)[C@H](CC(=O)N1CCCCC1)C2 | x | x | n | x | x | n
c1ccc(Cn2nnnc2C(c2ccccn2)N2CCOCC2)cc1 (stereo unspecified) | 63 | n | n | n | n | n
C[N+](C)(C)CCN1C(=O)c2ccccc2C1=O | x | x | n | x | x | n
CCn1c(SCc2nc3sc(C(=O)O)c(C)c3c(=O)[nH]2)nnc1-c1ccc(Cl)cc1 | n | n | n | n | + | n
CC[C@@H]1C=C(C(=O)O)[C@H](c2ccc(Cl)c(Cl)c2)N1S(=O)(=O)c1ccc(C)cc1 | n | x | n | n | n | n
O=c1c2ccccc2sn1-c1cc(S(=O)(=O)N2CCOCC2)ccc1N1CCOCC1 | 122 | n | n | n | n | n
CC1(C(=O)NCc2ccccc2Br)CCN1Cc1ccc2ccccc2c1 (stereo unspecified) | x | x | n | x | x | n
Cc1cccc(NC(=O)CNC(=O)Cc2ccc(S(=O)(=O)N3CCOCC3)s2)c1C | n | x | n | n | n | n
CN(C)CCNC(=O)C(=O)Nc1cc2c3c(c1)CCN3C(=O)CC2 | n | x | n | n | 17 | n
COc1ccc(/C=C\C(=O)c2c(O)ccc3c(C)cc(=O)oc23)cc1OC | n | n | n | n | 16 | n
COC(=O)[C@@]12C[C@@H](CC(=O)NCCC(C)C)C(=O)N(CCc3ccc(OC)c(OC)c3)C1=CCC(C)(C)C2 | x | x | n | x | x | n
COc1cccc(C(=O)Nc2ccc3c(cc2=O)[C@@H](NC(C)=O)CCc2cc(OC)c(OC)c(OC)c2-3)c1 | n | x | n | n | n | 15.7
COc1ccc(OC)c(N(CC(=O)NCc2ccccc2)S(=O)(=O)c2ccc(OC)c(OC)c2)c1 | n | x | n | n | 41 | n
O=C(Nc1ccccc1C(=O)Nc1ccccc1)c1ccccc1F | n | x | n | n | n | n
O=C1/C(=C/c2ccc(F)cc2)SC(=S)N1CC(=O)N1CCCCC1c1cccnc1 (stereo unspecified) | 53 | x | n | n | n | n
SMILES | Rtt109 Vps75 | TLR4 MyD88 comp | NOD2-RIPK2 inh | TLR9-MyD88 block | LANA-H2A inh | m5-HT2A agonist
CC(C)Oc1ccc(C(=O)Nc2ccc(S(=O)(=O)N3CCN(C)CC3)cc2)cc1 | n | x | n | n | n | n
CN1CCN(C2=C(Cl)C(=O)N(c3ccc(Cl)cc3)C2=O)CC1 | n | n | n | n | n | 16
COc1ccc(NC(=O)COC(=O)CCC(=O)c2cccs2)cc1OC | n | x | n | n | 22.9 | n
O=[N+]([O-])c1ccc(NN=C(Oc2ccccc2)c2ccc([N+](=O)[O-])cc2)cc1 | x | x | n | n | x | n
CC(=O)N1c2ccc(S(=O)(=O)NCCc3ccccc3)cc2CC1C (stereo unspecified) | n | x | n | n | n | n
CCOC(=O)C1=C(C)Nc2ccccc2S1 | 51 | x | n | n | n | n
C=CCC[C@@H](CCCCC)OC(=O)/C=C/[C@H](O)[C@@H](O)C[C@@H](O)CC=C | x | x | n | x | x | n
O=C(N/C(=C\c1ccco1)C(=O)N1CCCC1CO)c1ccccc1 (stereo unspecified) | n | x | n | n | 21 | n
O=C(CCOc1ccccc1)NCC(c1ccco1)N1CCCCC1 (stereo unspecified) | n | n | n | n | 7.9 | n
CC(C)N1CCCC(C)(C(=O)Nc2nccc3ccccc23)C1 (stereo unspecified) | x | x | n | x | x | n
CC(C)c1ccc(NC(=O)NC(C)c2ccc3c(c2)OCO3)cc1 (stereo unspecified) | 57.9 | x | n | n | n | n
Cc1ccc(C(=O)NCC(=O)NCC(c2ccco2)N2CCCCC2)cc1C (stereo unspecified) | 56.1 | x | n | n | x | n
O=C1CC(c2c[nH]c3ccccc23)C(=O)N1 (stereo unspecified) | n | n | n | n | 30 | n
CCN(C[C@H]1N[C@@](Cc2ccccc2)(C(=O)OC)[C@H]2C(=O)N(C)C(=O)[C@@H]12)S(=O)(=O)c1ccc(OC)cc1 | n | x | n | n | + | n
O=C(O)c1cccc(NC(=O)c2ccccc2NC(=O)c2ccccc2F)c1 | n | x | n | n | 16.7 | n
COc1ccc(C(=O)Nc2cc(OC)c(NC(=O)c3ccco3)cc2OC)cc1 | 57 | n | n | n | n | n
Cc1nnsc1S(=O)c1ccc(Cl)cc1 (stereo unspecified) | x | x | n | n | n | n
O=C(c1c[nH]c2ccccc12)N1CCOCC1 | n | n | n | n | 40 | n
O=C(COC(=O)c1cccnc1Cl)Nc1ccc(N2CCCCC2)cc1 | n | x | n | n | + | n
Cc1nn(C(=O)c2nn(C)cc2[N+](=O)[O-])c(C)c1Br | n | n | n | n | n | 30
CCOc1ccc(NC(=O)C23CC4CC(C2)CC(c2ccccc2)(C4)C3)cc1 | n | n | n | n | 14 | n
CC(=O)Nc1ccc(C(=O)OCC(=O)c2cccc([N+](=O)[O-])c2)cc1 | n | n | n | n | n | n
COc1cc(C(=O)NNC(=O)NC2CCCCC2)cc(OC)c1OC | n | n | n | n | 14 | n
